The whole screen tested about 39,000 compounds, of which about 1,500 (3.8%) were called active. The sample holds actives, similar compounds and a random draw of the others, so the mix is not that of the screen.

For this experiment, the system named is HSkMC (human skeletal muscle cells). Nature of the experiment: cytotoxicity call (relative viability < 0.9). Conditions: 10 µM.
`CC(C)NC(=O)N(C)C[C@@H]1OCc2cnnn2CCCC(=O)N([C@@H](C)CO)C[C@@H]1C`: the cytotoxicity call was “inactive”.
Under `CCOc1cc(OCC)cc(C(=O)N[C@@H](Cc2ccc(-n3cc(-c4ccc(C(=O)NO)s4)nn3)cc2)C(=O)OC)c1` stands “inactive”; under `C[C@H](CO)N1C[C@H](C)[C@@H](CN(C)Cc2ccc(Cl)c(Cl)c2)Oc2ccc(NC(=O)Nc3ccc(C(F)(F)F)cc3)cc2CC1=O`, “active”.
The result for `O=C(O)c1ccc(N2CCCS2(=O)=O)cc1` reads “inactive”.
The result for `CCC(=O)OCN1C(=O)C=CC1=O` reads “inactive”.
As for `COCC(=O)N(C)C[C@H]1Oc2cc(C#CCN(C)C)ccc2S(=O)(=O)N([C@H](C)CO)C[C@H]1C`, the cytotoxicity call is “inactive”.
Under `O=C(C[C@H]1C[C@H]2c3cc(NS(=O)(=O)c4ccc(F)cc4)ccc3O[C@H]2[C@@H](CO)O1)NCc1ccc(Oc2ccccc2)cc1` stands “active”.
Under `Cc1ccc(S(=O)(=O)N(C)C[C@H]2Oc3ccc(NC(=O)Nc4ccc(C(F)(F)F)cc4)cc3CC(=O)N([C@H](C)CO)C[C@@H]2C)cc1` stands “active”; under `C[C@@H]1CN([C@@H](C)CO)C(=O)Cc2cc(NC(=O)Nc3cccc4ccccc34)ccc2O[C@@H]1CN(C)C(=O)Nc1ccc(C(F)(F)F)cc1`, “active”; under `O=C(Nc1ccc(-c2nc3cc(NC(=O)c4ccccc4[N+](=O)[O-])ccc3o2)cc1)c1ccccc1[N+](=O)[O-]`, “inactive”.
The result for `C[C@@H]1CCCCO[C@@H](CN(C)C(=O)Nc2cccc3ccccc23)[C@@H](C)CN([C@H](C)CO)C(=O)c2cc(NC(=O)Nc3ccc(C(F)(F)F)cc3)ccc2O1` reads “active”.
Regarding `CC(C)CCCC(C)C1CCC2C3CCC4CC(O)CCC4(C)C3CCC12C` (stereo not drawn) [5alpha-CHOLESTANOL ], the cytotoxicity call was “inactive”.
Under `C[N+](C)(CCOc1ccccc1)Cc1ccccc1.O=C(O)c1cc2ccccc2c(Br)c1O` stands “inactive”; under `Clc1ccc(-c2cccs2)nn1`, “inactive”; under `C[C@@H]1CN([C@@H](C)CO)C(=O)c2cc(NC(=O)Cn3cnnn3)ccc2O[C@@H]1CN(C)S(=O)(=O)c1ccccc1`, “inactive”.
Regarding `Cc1ccc(S(=O)(=O)Nc2cccc3c2O[C@@H](CN(C)S(=O)(=O)c2cccs2)[C@@H](C)CN([C@H](C)CO)C3=O)cc1`, the cytotoxicity call was “inactive”.
Under `C[C@H]1CCCCO[C@H](CN(C)Cc2ccc(Cl)c(Cl)c2)[C@@H](C)CN([C@@H](C)CO)C(=O)c2cc(NC(=O)Nc3ccc4c(c3)OCO4)ccc2O1` stands “inactive”.
Under `COc1ccccc1C#Cc1cnc2c(c1)C(=O)N([C@H](C)CO)C[C@@H](C)[C@H](CN(C)S(=O)(=O)c1cn(C)cn1)O2` stands “active”.
Regarding `C[C@@H]1CN([C@@H](C)CO)C(=O)c2cc(NC(=O)Nc3ccc(C(F)(F)F)cc3)ccc2O[C@H]1CN(C)Cc1ccc(C(F)(F)F)cc1`, the cytotoxicity call was “active”.
As for `Cc1ccc(S(=O)(=O)N(C)C[C@H]2Oc3ccc(NC(=O)CCCN(C)C)cc3CC(=O)N([C@H](C)CO)C[C@@H]2C)cc1`, the cytotoxicity call was “inactive”.
Under `C[C@@H]1CCCCO[C@H](CN(C)CC2CCCCC2)[C@@H](C)CN([C@H](C)CO)C(=O)c2cc(NC(=O)Nc3cccc4ccccc34)ccc2O1` stands “active”; under `C[C@@H]1CN([C@H](C)CO)C(=O)c2cc(NC(=O)C3CCCCC3)ccc2O[C@@H](C)CCCCO[C@@H]1CN(C)C(=O)c1ccccc1`, “inactive”; under `COc1ccc(COCC23Oc4ccccc4[C@H]([C@H]2CO)n2c(c4ccccc4c(-c4ccccc4)c2=O)N3C)cc1`, “inactive”.
Under `COC(=O)C1=C(C)NC(C)=C(C(=O)NCCCN2CCC(c3ccccc3)(c3ccccc3)CC2)[C@@H]1c1ccc([N+](=O)[O-])cc1` stands “inactive”; under `C[C@@H]1CCCCO[C@@H](CN(C)C(=O)Nc2cccc3ccccc23)[C@@H](C)CN([C@@H](C)CO)C(=O)c2cc(NS(=O)(=O)c3ccc(Cl)cc3)ccc2O1`, “inactive”.
The result for `Cc1noc(C)c1S(=O)(=O)Nc1ccc2c(c1)CC(=O)N([C@@H](C)CO)C[C@@H](C)[C@H](CN(C)C(=O)NC(C)C)O2` reads “inactive”; that for `COCC(=O)N1CC(C)(C)c2cc(-c3csc(NC(=O)c4ccc(F)c(OC(F)(F)F)c4)n3)ccc21`, “inactive”; that for `C[C@H](CO)N1C[C@H](C)[C@@H](CN(C)C(=O)Nc2ccccc2F)Oc2ncc(Br)cc2C1=O`, “inactive”.
For `COC1=CC(=O)c2ccccc2C1=O`, the cytotoxicity call is “inactive”.
Under `CCOC(=O)[C@H]1C/C=C/C[C@H](C(=O)OCC)C(=O)O[C@H]2[C@@H](OC)O[C@H](CO)[C@@H](OC(=O)Nc3cccc(F)c3)[C@@H]2OC1=O` stands “active”; under `CN1N=C2CCN(C(=O)[C@@H](COCc3ccccc3)NC(=O)C(C)(C)N)C[C@@]2(Cc2ccccc2)C1=O`, “inactive”; under `O=C(C[C@@H]1CC[C@H]2[C@@H](COC[C@H](O)CN2S(=O)(=O)c2ccccc2)O1)NCCN1CCCC1`, “inactive”.
Turning to `C[C@@H]1CN([C@H](C)CO)C(=O)c2cccc(NC(=O)Nc3ccc(C(F)(F)F)cc3)c2O[C@H]1CN(C)C(=O)Nc1ccc(C(F)(F)F)cc1`, the cytotoxicity call is “inactive”.
Turning to `NC(=O)c1cccc(S(N)(=O)=O)c1`, the cytotoxicity call was “inactive”.
The result for `C[C@@H]1CN([C@H](C)CO)C(=O)Cc2cc(NC(=O)Nc3ccccc3)ccc2O[C@H]1CN(C)Cc1ccc(-c2ccccc2)cc1` reads “inactive”.
For `COc1ccc2c3c([nH]c2c1)[C@H](CO)N(C[C@]13CCN(CC1)C(=O)c1ccncc1)C(=O)c1ccncc1`, the cytotoxicity call was “inactive”.
The result for `C[C@@H]1CN([C@@H](C)CO)C(=O)Cc2cc(NC(=O)Cc3cn(C)c4ccccc34)ccc2O[C@H]1CN(C)C(=O)Nc1cccc2ccccc12` reads “inactive”; that for `C[C@H]1CN([C@@H](C)CO)C(=O)c2cccc(NC(=O)Nc3ccccc3)c2O[C@@H]1CN(C)C(=O)Nc1ccc(C(F)(F)F)cc1`, “inactive”; that for `Cc1ccc(S(=O)(=O)Nc2ccc3c(c2)C(=O)N([C@H](C)CO)C[C@@H](C)[C@H](CN(C)Cc2ccc(C(F)(F)F)cc2)O3)cc1`, “active”.
Consider `Nc1cccc(-n2cc(CCC(=O)NO)nn2)c1`, for which the cytotoxicity call was “inactive”.
With `Cc1ccc(S(=O)(=O)Nc2ccc3c(c2)C(=O)N([C@H](C)CO)C[C@H](C)[C@@H](CN(C)Cc2ccc(C(F)(F)F)cc2)O3)cc1`, the cytotoxicity call is “inactive”.
The result for `O=C(C[C@H]1C=C[C@@H](NS(=O)(=O)c2ccc(F)cc2)[C@@H](CO)O1)N1CCC(Cc2ccccc2)CC1` reads “inactive”.
